Experimental data from the supplement of paper PMC10681739.

target: T1, ETS1 (UniProt P14921); test: ETS1 binding intensity (PBM fluorescence), ETS1 alone (arbitrary fluorescence units); higher = stronger binding; conditions: ETS1 concentration 1 nM; RUNX1 concentration 0 nM
T1 sequence: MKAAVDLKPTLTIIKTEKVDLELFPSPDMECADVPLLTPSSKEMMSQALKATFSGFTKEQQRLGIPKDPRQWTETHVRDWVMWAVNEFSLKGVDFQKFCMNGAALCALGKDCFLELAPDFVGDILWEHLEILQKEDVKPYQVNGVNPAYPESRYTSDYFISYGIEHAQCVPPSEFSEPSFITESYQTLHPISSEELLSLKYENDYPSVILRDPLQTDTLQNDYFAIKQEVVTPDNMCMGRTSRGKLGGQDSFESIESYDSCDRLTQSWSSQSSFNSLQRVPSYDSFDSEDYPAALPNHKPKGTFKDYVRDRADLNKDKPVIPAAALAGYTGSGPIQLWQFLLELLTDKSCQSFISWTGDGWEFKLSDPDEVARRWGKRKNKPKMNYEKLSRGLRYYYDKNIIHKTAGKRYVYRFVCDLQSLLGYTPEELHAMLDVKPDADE
Protocol: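 Cooperative genomic-context PBM: 36-bp genomic probes with neighbouring ETS1 and RUNX1 sites, double-stranded on Agilent 4x180k arrays. Full-length recombinant human ETS1 (1 nM) was incubated alone or with RUNX1 (25 nM) and detected with anti-ETS1 antibody plus Alexa488 secondary. Value is the median fluorescence intensity over 4 replicate spots; the ETS1+RUNX1 data were normalised to the ETS1-only data using probes without RUNX1 sites. The 36-bp variable region sits on the array probe with constant linker/primer flanks that are not printed.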

Sequence	ETS1 binding intensity
GTCCCACGCGACTTCCTGCGGGAAACATGGCGGCAT	1520
CGGGGATGGGATTTCCGGTGGTTTTTCTTCACTTTC	4490
TTGGTCAGGATGTGGCTGAAGAAGCCACAAGAAAAA	796
TGAGTCATTTCCTGGGTGGGGGCCACAAGACCAGGT	540
TGGCAGCGGGTGCGGAAACCACAGGCCTCCAGGCTT	701
GGGGAAGAGGGGAGGATGTCTGAGGTTTTAATTGTA	523
GTCAGGGGAACAGGATGTGGGTGGGAGCCAGCCCCA	4250
CTCTTTCACAAAGGAAATGGAAACCACAAAGAGGAC	2140
CCGGTCCTGACCGGAAGCGGTAACCGTCACTCCTTC	21100
GTTGAGTTCCGGGGGAGGTTGAGTTCCTGCGGTCAA	397
AGCAACAACAAAGGAAGTGGCGGCCGCAGGGGGAGG	1320
GCTGCTTCCGGCCGCTGGTCGCAGGGCTGCGGGACT	865
TGTCTCATTTCCTGTAGGTAACAGGCACCACAATAG	1550
GCTGCCACTTCCCTTGCTTATTTCATGTGGTTTGGA	552
TGTTGGCTGTCCTCCGGAAACCCGCGCCTGGGTCGC	1820
AACTAAGTGCAGGGGAAGTTGTGGTTATTTTTTACC	657
GCAAGGCAACAGGAAATTGTGGGGAAATTTTAAAAA	3930
AGCAGCTGCCAGAGGAAGTCTGCGGTCGGAACAGGC	1260
CCGGGAGGGACGGAGGATGTGTGGTTCTGTCTCCTT	673
GTTTCATGTTAAGTAGGATGTGGTCAGTTAGCTTCG	851

Sequence	ETS1 binding intensity
CAGCAAAAGGCAGGATGTGGTTAAAACTGTGCTCTG	4320
TCTGTTCTTCCTTTTCCTGTGCGGTGTGCCCCAAAC	628
GCTGCGCAGAGGAAACCAGGCTTGTTGGTTTTCATG	432
ACAAGAGGAAGTGAGTCTACCCATGATGCGGTCACA	707
CGGGCTGGGAGGAAGTGATGGCTGACCACAGAGGAG	1130
GCACCCGGCACTACTTCCCGACCCGCATCCCCCGCC	689
TCTCGTCCGGTCCTTGCTCCCCCTCCCCGCAGCGCT	637
CTGCACAAGGAAGCGCCTGTGTTGCTGTGGGCGGAG	472
TCCAGCGGAAGGGGGCATCTTTGCGGCAGAGGCAGC	470
TGGCTTTGCAGAAGGAAGCTGTGGTTTCTGGTCTTC	620
CGGGTGGTGGCAGGATGTGGGTAGGGGGCCAGGCGA	2930
TTCAGGTGACTTCCGGCCGGACCGCTGAGGACGCGG	9020
ACTCACTTCCGTTTAGCTTATCAACCACCAAGAGAC	1020
GGCTGCGACTTCCGGACTGCTCCTGGCCGCAGGGGG	2070
GTGTTTCCTCTTTGTTTTGGGGCTGTGGTTGCCACA	414
AACCAAGAGGATTTCCTGCCCACACACTCAGCGTCT	870
CTGTGCGAGGCAGGATGTGGTCTCCCGCCACCAGGG	5450
TAGCCATCGTGCAAAGGATGTGGTGAAGTCAGTCAG	942
TGGTGTGACCAGGATGTGAACCGCGGCAAGCTGCCT	995
TTACGTTAAGGAGGAAACTCTGTGGTTAAACTGTAG	597
